This note sets out measurements from PubChem BioAssay (EPA / NIEHS).

The structures appear in SMILES notation. Some compounds were tested as several samples or in several runs, with calls that do not always agree. Calls of active or inactive are those of the source. The calls were made as follows: active = hit-call score of the fitted dose curve at least 0.9, where 1 is the maximum; inactive = score below 0.9.

Read-out in the test: Vascular cell adhesion molecule 1 (VCAM1), VCAM1 (gene 7412)
The test can be described thus: BSK_LPS_VCAM1: BioMAP Diversity Plus: LPS Assay for Vascular cell adhesion molecule 1 (VCAM1) Biomarker Activity (AID 2283086). Conditions: primary human HUVEC with PBMC; actives raise or lower the signal. How it is done:
BSK_LPS is a cell-based, multiplexed-readout assay that uses umbilical vein endothelium and peripheral blood mononuclear cells, a human vascular primary cell co-culture, with measurements taken at 24 hours after chemical dosing in a 96-well plate.BSK_LPS_VCAM1 is an assay component measured in the BSK_LPS assay. It measures VCAM-1 antibody related to regulation of gene expression using ELISA technology.Data from the assay component BSK_LPS_VCAM1 was analyzed into 1 assay endpoint. This assay endpoint, BSK_LPS_VCAM1, was analyzed with bidirectional fitting relative to DMSO as the negative control and baseline of activity. Using a type of binding reporter, gain or loss-of-signal activity can be used to understand changes in the signaling as they relate to the gene VCAM1. Furthermore, this assay endpoint can be referred to as a primary readout, because this assay has produced multiple assay endpoints where this one serves a signaling function. To generalize the intended target to other relatable targets, this assay endpoint is annotated to the cell adhesion molecules intended target family, where the subfamily is Immunoglobulin CAM.
The levels of cell surface (or secreted, indicated by the prefix "s") biomarker endpoints were measured by ELISA. Overt cytotoxicity to cells in confluent adherent cultures (all systems other than the BT system) was assessed by measuring total protein levels using sulforhodamine B (SRB) staining in parallel cultures at the time of biomarker measurements, indicated as SRB endpoints. For proliferation assays for adherent cell types, individual cell types are cultured at sub-confluence and relative cell numbers quantified by SRB staining at time points optimized for each system (48 h: 3C and CASM3C systems; 72 h: BT and HDF3CGF systems; 96 h: SAg system). SRB was performed by staining cells with 0.1% SRB after fixation with 10% TCA and reading wells at 560 nm.Viability and proliferation of PBMC (T cells) was quantified by Alamar Blue reduction for the SAg and BT systems. For PBMC viability (referred to as PBMC Cytotoxicity within the assay endpoint names), cells were plated (75,000/well in a 96-well plate) and then chemical samples added for 1 h before addition of activators, SEB and TSST-1 (20 ng/mL final concentration each). Cells were incubated for 90 h. Then, Alamar Blue (20 uL/well) (Invitrogen, Cat DAL1100) was added for 6 h, and the plates were read with a fluorescence microplate reader at 546/580 nm (excitation/emission). For PBMC proliferation, cells were plated and activated as above but incubated for only 16 h prior to addition of Alamar Blue. Plates were read after 6 h.
As a reminder, the AC50 is the midpoint of the concentration-response curve, whichever way the signal moves. Take `CCCCCCCCc1ccc(O)cc1`: the AC50 is 30.5 µM (active).

On to `O=C(Nc1ccc2[nH]ccc2c1)c1cc2cc(F)ccc2n1Cc1cccc(F)c1`, for which the AC50 is 11.9 µM (active).

On to `ClCC(Cl)CCl`, for which the outcome was inactive.

For `O=C(O)C(F)(F)C(F)(F)C(F)(F)C(F)(F)C(F)(F)C(F)(F)C(F)(F)C(F)(F)C(F)(F)C(F)(F)F`, the AC50 is 29.6 µM (active) and the outcome was inactive.

For the compound `COc1cc(OC)nc(NC(=O)NS(=O)(=O)c2ncccc2C(=O)N(C)C)n1`, the outcome was inactive.

Consider `CCN1CCC2(CC1)COc1cc3c(cc12)N(C(=O)c1ccc(-c2ccc(-c4nnc(C)o4)cc2C)cc1)CC3`, for which the AC50 is 22.6 µM (active).

For `CCC(=O)C(CC(C)N(C)C)(c1ccccc1)c1ccccc1` (stereo not given), the outcome was inactive.

As to `CCOC(=O)/C=C(C)/C=C/C[C@@H](C)CCCC(C)C`, the AC50 was 25.7 µM (active).

`CC(=O)[O][Hg][c]1ccccc1`: the AC50 was 2.4 µM (active).

As to `O=C(O)C(Cl)(Cl)Cl`, the result was inactive.

In the case of `CCNc1nc(NC(C)(C)C)nc(SC)n1`, the result was inactive.

Regarding `CC12CC1(C)C(=O)N(c1cc(Cl)cc(Cl)c1)C2=O` (stereo not given), the outcome was inactive.

As for `C(=NC1CCCCC1)=NC1CCCCC1`, the AC50 was 30.4 µM (active).

As for `CCSC(C)CC1CC(=O)C(C(CC)=NOC/C=C/Cl)=C(O)C1` (stereo not given), the result was inactive.

For `O=[N+]([O-])c1ccc2c3c(cccc13)CC2`, the result was inactive.

Turning to `Oc1c(I)cc(I)cc1I`, the AC50 is 14.3 µM (active).

`CC(C)(c1ccccc1)c1ccc(O)c(C(C)(C)c2ccccc2)c1`: the AC50 is 12.9 µM (active).

For the compound `COP(=S)(OC)Oc1ccc(Sc2ccc(OP(=S)(OC)OC)cc2)cc1`, the result was inactive.

`NC(=S)Nc1ccccc1`: the outcome was inactive.

In the case of `COC[C@H](C)N(C(=O)CCl)c1c(C)csc1C`, the outcome was inactive.

Turning to `Nc1cccc2ccccc12`, the outcome was inactive.

Regarding `CC(C)(C)c1cc(O)ccc1O`, the AC50 was 8.15 µM (active).

With `C=CC(=O)OCCCCCC(C)C`, the result was inactive.

Regarding `CC1(C)Cc2cccc(O)c2O1`, the result was inactive.

As to `CCOP(=S)(OCC)Oc1nc(Cl)c(Cl)cc1Cl`, the AC50 was 29.2 µM (active).

Consider `CC(C)c1ccc(CO)cc1`, for which the outcome was inactive.

In the case of `O=[N+]([O-])c1ccc(O)c([N+](=O)[O-])c1`, the result was inactive.

Take `O=S(=O)(c1ccc(Cl)cc1)c1ccc(Cl)cc1`: the outcome was inactive.

`O=C(O)CCC(F)(C(F)(F)F)C(F)(F)F`: the outcome was inactive.

Take `Oc1cccc2cccnc12`: the AC50 was 3.97 µM (active).

In the case of `CC(C)(OO)c1ccccc1`, the result was inactive.

For the compound `O=C(OC1CCCCC1)c1ccccc1C(=O)OC1CCCCC1`, the AC50 is 20.9 µM (active).

`O=C1C2(Cl)C3(Cl)C4(Cl)C(Cl)(Cl)C5(Cl)C3(Cl)C1(Cl)C5(Cl)C24Cl` (stereo not given): the AC50 is 9.63 µM (active).

Regarding `ClC(Cl)=C(Cl)C(Cl)=C(Cl)Cl`, the AC50 is 31.4 µM (active).

Turning to `CCOP(=S)(OCC)Oc1ccc(S(C)=O)cc1` (stereo not given), the outcome was inactive.

With `Oc1ccc(-c2ccccc2)cc1`, the result was inactive.

For `COC(=O)Cc1ccccc1`, the outcome was inactive.

For `CC(C)CCCCCCOC(=O)c1ccccc1C(=O)OCCCCCCC(C)C`, the outcome was inactive.

Turning to `Nc1ncc([N+](=O)[O-])s1`, the result was inactive.
